# Screening data (PubChem BioAssay)
# A selection: hits, their analogues and other compounds. The true share with any hit is near 22%.
# Pf growth 48h – Primary qHTS for delayed death inhibitors of the malarial parasite plastid, 48 hour incubation; P. falciparum luciferase growth in erythrocytes, 48 h; Potency, µM (top dose mostly 28.7 µM), for inactives: at the highest dose activity change, negative = inhibition, usual class: inhibitors; hit rate 5.9% among 310,000; also: potency is read from the fitted curve at half-maximal effect; % is scaled to controls: 0 for no effect and ±100 for the full control effect
#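 A one-generation exposure of luciferase-tagged malaria parasites in RPMI 1640/Albumax erythrocyte culture, 37 C and 5% CO2. Inhibition is inferred from decreased luminescence after adding detection reagent.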
# Cycloheximide cs – Cycloheximide Counterscreen for Small Molecule Inhibitors of Shiga Toxin | max response, % | AID 2314, 2010 | cell reporter, cycloheximide protein synthesis inhibition counterscreen | hit rate 12% among 300,000; in the data active = max response mostly above about 13%, no sharp cut-off; inactive = mostly below about 14%; also: read at 38.3 µM for the half of the compounds with a filed dose; 0% is about no effect
# LmPK inhibitor – qHTS Assay for Inhibitors of Leishmania Mexicana Pyruvate Kinase (LmPK) | Q27686 | purified LmPK, Kinase-Glo ATP luminescence, 1 h | Potency, µM (doses to about 57.5 µM), for the others: at the top dose activity change, negative = inhibition, hits mostly inhibitors | hit rate 0.37% among 290,000 | AID 1721, 2009; also: potency is read from the fitted curve at half-maximal effect; % is scaled to controls: 0 for no effect and ±100 for the full control effect
# Target sequence (Q27686 whole entry, looked up): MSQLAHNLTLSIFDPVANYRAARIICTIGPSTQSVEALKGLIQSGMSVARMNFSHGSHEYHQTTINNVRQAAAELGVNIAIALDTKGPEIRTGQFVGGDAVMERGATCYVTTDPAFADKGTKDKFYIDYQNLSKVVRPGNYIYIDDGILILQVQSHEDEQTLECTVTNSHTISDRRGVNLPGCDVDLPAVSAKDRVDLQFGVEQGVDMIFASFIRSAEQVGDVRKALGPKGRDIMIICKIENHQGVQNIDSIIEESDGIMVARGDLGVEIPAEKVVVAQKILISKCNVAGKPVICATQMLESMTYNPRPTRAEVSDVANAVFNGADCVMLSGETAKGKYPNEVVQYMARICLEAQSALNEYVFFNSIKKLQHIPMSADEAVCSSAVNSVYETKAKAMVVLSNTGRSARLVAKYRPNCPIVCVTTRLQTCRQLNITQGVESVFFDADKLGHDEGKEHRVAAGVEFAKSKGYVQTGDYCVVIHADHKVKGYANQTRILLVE
#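 Kinase-Glo luminescence read after 1 h RT reaction of 0.1 nM LmPK with 0.5 mM PEP and 0.1 mM ADP. Activity scaled between uninhibited and enzyme-free controls.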
# Pf growth 96h – Primary qHTS for delayed death inhibitors of the malarial parasite plastid, 96 hour incubation; P. falciparum luciferase reporter growth, 96 h; Potency, µM (highest dose often 28.7 µM), inactives show at the highest dose activity change, negative = inhibition, usual class: inhibitors; hit rate 6.9% among 320,000; AID 504834, 2011; also: potency is read from the fitted curve at half-maximal effect; % is scaled to controls: 0 for no effect and ±100 for the full control effect
#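 Infected RBCs, 2% Hct / 0.05% parasitemia final; luciferase-reporter P. falciparum; cpd 96 h, 37 C, 5% CO2; luciferase detection reagent; luminescence.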
# Shiga toxin inh – A qHTS for Small Molecule Inhibitors of Shiga Toxin. Vero cells, Shiga toxin protein synthesis inhibition reporter. inhibition, % at 38.7 µM. hit rate 9.2% among 290,000. AID 2315, 2010; in the data active = inhibition mostly above about 28%, no sharp cut-off; inactive = mostly below about 43%; also: 0% is about no effect
# Starred values were filed as active, the others as inactive; i = inactive; u = inconclusive; x = no result given; + = active, no number; [ ] = remark or other dose. Unless noted, calls follow the shape of the dose curve; as a rule, active = well fitted inhibition curve with a large enough effect; inconclusive = small, poorly fitted or top-dose-only effect, or another doubt; inactive = no such curve, though single readings can be large or run the other way.
SMILES,Pf growth 48h,Cycloheximide cs,LmPK inhibitor,Pf growth 96h,Shiga toxin inh
CCOCCCNC(=O)c1cc(C)nn1-c1ccccc1,8%,-4,-2%,12µM*,20
COc1ccc2c(Cl)c(C(=O)NCCCn3ccnc3)sc2c1Cl,10µM*,2,-4%,u,29
Cc1ccc(COc2ccc(Br)cc2/C=N/O)cc1,189%,31*,3%,399%,58
COc1ccc(CN(CC(=O)NC2CCCC2)C(=O)c2ccc(-c3ccccc3)[nH]2)cc1,u,3,12%,7%,-13
COc1ccc(C(=O)NCc2nnc(SCC(=O)Nc3nc4ccccc4s3)o2)cc1,-1%,-3,0%,-16%,12
C=CCN(c1ccc(C(=O)NCCN2CCOCC2)cc1)S(C)(=O)=O,39%,-2,-5%,-7%,-2
COc1ccccc1NC(=S)N(CCc1nc2cc(C)c(C)cc2[nH]1)Cc1cccnc1,10µM*,-2,0%,u,16
COC(=O)c1ccc(Cn2cnc3c(cnn3-c3ccc(F)cc3)c2=O)o1,2%,-6,7%,-19%,-16
O=C(CCc1ccc(S(=O)(=O)N2CCOCC2)cc1)N1CCN(Cc2ccc3c(c2)OCO3)CC1,x,-2,2%,3.3µM*,-9
CCC(C)(C)NC(=O)CN(Cc1ccccc1Cl)C(=O)CCC(=O)Nc1cc(C)ccn1,14%,3,-5%,96%,14
O=Cc1ccc(OCCCOc2cccc3cccnc23)cc1,36%,10,14%,5%,-4
COCCCC1CCN(Cc2nc(-c3ccccc3)no2)CC1,39%,23*,0%,0%,76*
CCC(NC(=O)c1ccccc1NC(=O)c1ccco1)C(=O)O (configuration not stated),4%,-4,5%,0%,-22
CN1CCN(CC(=O)Nc2ccc(OC(F)(F)F)cc2)CC1,-7%,5,1%,-14%,-4
Cc1cc(=O)[nH]c(SCCCOc2ccccc2Cl)n1,x,4,4%,u,-1
Cc1ccc(S(=O)(=O)N(CC(=O)N2CCN(c3ccc(F)cc3)CC2)C2CCCCC2)cc1,u,-1,-1%,11%,34
Cc1cccc(C)c1NC(=O)CN(C)C(=O)/C=C/c1cccs1,8%,0,0%,8%,-3
Cc1ccc2c(c1)/C(=C/c1ccccc1)C(=O)N2,u,-1,-7%,35%,-7
O=C(NN=C1CCCC1)c1ccccc1OCc1ccc(Cl)cc1,9%,23,15%,u,54
CC(C)(C)NC(=O)C(c1cccs1)N(CC1CCCO1)C(=O)c1ccc(-c2ccccc2)[nH]1 (configuration not stated),13µM*,7,2%,478%,3
O=C(Nc1cccc(Cl)c1)N1CCSc2cc(Cl)ccc21,u,16,2%,13µM*,-6
CCCCN1C(=O)/C(=C2\SC(N3CCCCC3)=NC2=O)c2ccccc21,88%,26*,-12%,166%,57*
CCOC(=O)c1nc2cc3n(c(CC(C)C)c-2c1C)CC(C)=C3C,1.2µM*,-3,1%,3.3µM*,-4
Cc1nc(CNC(=O)c2cc(COc3ccc(F)cc3Cl)on2)cs1,37%,8,4%,u,10
O=C1/C(=C\c2cc3c(cc2Cl)OCO3)N2CCC1CC2,21%,7,3%,5.9µM*,30
SMILES,Pf growth 48h,Cycloheximide cs,LmPK inhibitor,Pf growth 96h,Shiga toxin inh
CCCCCCCCCCCCCCCCOCCOCCOCCOCCOCCOCCOCCOCCOCCOCCOCCOCCOCCOCCOCCOCCOCCOCCOCCOCCO,13µM*,x,x,6.7µM*,x
C/C(=N\OCC(=O)Nc1ccc2c(c1)OCCO2)c1ccc2c(c1)OCCO2,12%,-2,4%,-12%,-15
CCOC(=O)c1sc(N(Cc2ccccc2)C(=O)COC(=O)c2ccccc2O)nc1C,39%,19*,-3%,32%,32*
CCCC(=O)c1cc2c(cc1NC(=O)c1cccs1)OCCO2,20%,-5,4%,u,-7
N#CC1(C#N)[C@@H](C(=O)C23CC4CC(CC(C4)C2)C3)C12CCOCC2,4%,-5,7%,27%,-6
CC1CCN(c2ccccc2NC(=O)c2ccc([N+](=O)[O-])o2)CC1,u,-4,-2%,32%,-10
O=C(Nc1ccc2c(c1)OCO2)c1ccc(Br)o1,x,48*,22µM*,99%,69*
CC(C)c1ccccc1OS(N)(=O)=O,39%,-1,0%,14%,-8
CCn1c(=O)c(C(=O)Nc2ccccc2C)c(O)c2ccccc21,14%,16,2%,u,+
CCOc1ccc(NS(=O)(=O)c2ccc(C(=O)NCC3(N(C)C)CCCCC3)cc2)cc1,8.3µM*,x,x,9.3µM*,x
Cc1nc2ccc(NC(=O)NCCCO)cc2s1,47%,16*,-4%,16%,49*
Cc1ccc(NC(=S)/N=C(\N)Nc2nc(C)c3cc(C)ccc3n2)c(C)c1,u,1,0%,u,-6
COc1ccc2[nH]c(=O)c(CNc3cccc(C)c3)cc2c1,u,29*,2%,u,37
CC(C#N)Sc1ccc(S(=O)(=O)N2CCCC2)cn1 (configuration not stated),u,x,x,7%,x
COc1ccccc1N/C(=N/S(=O)(=O)c1ccc(Cl)cc1)c1ccccc1,u,-2,5%,-18%,-4
N#CCSc1nnc(COc2ccc3ccccc3c2)o1,28%,67*,0%,x,93*
COc1ccccc1-c1ccc(Nc2ccc(C(=O)N3CCOCC3)cc2)nn1,-2%,12,-13%,8%,20
CCc1cc(C(=O)Nc2ccc(C)cc2Br)cs1,i,57*,-9%,i,71*
COc1ccccc1N1CCNCC1,4%,8,7%,-10%,-3
Cc1cccc(C(=O)NC(C(=O)Nc2nc(-c3ccccn3)cs2)C(C)C)c1 (configuration not stated),15µM*,-1,0%,u,5
C#CCOCCOCCOCCNc1nc(N2CCN(C(=O)[C@H]([C@@H](C)CC)n3cc([C@@H](N)Cc4ccc(O)cc4)nn3)CC2)nc(N2CCN(C(=O)[C@H]([C@@H](C)CC)n3cc([C@@H](N)Cc4ccc(O)cc4)nn3)CC2)n1,1.9µM*,-4,8%,1.9µM*,-7
O=C(COC(=O)/C=C/c1ccc2c(c1)OCO2)Nc1ccccc1,25%,40*,-4%,14%,93*
COC(=O)C(Cc1c[nH]c2ccccc12)NC(=O)c1cc(-c2ccc(OC)c(OC)c2)oc1C (configuration not stated),2.9µM*,8,4%,u,-4
COC(=O)C1=C(c2cccc(C#N)c2)C[C@@H]2CC[C@H]1N2C(=O)NCCOc1ccc(OC)cc1,u,x,x,-17%,x
Brc1cccc2sc(N3CCCC3)nc12,49%,34*,6%[11.5 µM],95%,89
COc1ccc(NC(=O)c2c(-c3ccccc3Cl)noc2C)c(OC)c1,2.6µM*,-3,2%,0%,17
Cc1cc(NC(=O)CCC(=O)N(Cc2ccco2)C2(C(=O)NC3CCCC3)CCC(C)CC2)no1 (configuration not stated),15µM*,-1,1%,u,-9
